Most compounds without a hit are left out; they make up all but 3.5% or so of the library.
MITF inh: MITF inhibitors, primary screen, biochemical, AlphaScreen, human. 650,000 tested, 0.91% active. inhibition, % at 2.6 µM. AlphaScreen MITF homodimerization, bead proximity signal; in the data active = inhibition above about 50%
Target sequence (O75030 whole entry, looked up): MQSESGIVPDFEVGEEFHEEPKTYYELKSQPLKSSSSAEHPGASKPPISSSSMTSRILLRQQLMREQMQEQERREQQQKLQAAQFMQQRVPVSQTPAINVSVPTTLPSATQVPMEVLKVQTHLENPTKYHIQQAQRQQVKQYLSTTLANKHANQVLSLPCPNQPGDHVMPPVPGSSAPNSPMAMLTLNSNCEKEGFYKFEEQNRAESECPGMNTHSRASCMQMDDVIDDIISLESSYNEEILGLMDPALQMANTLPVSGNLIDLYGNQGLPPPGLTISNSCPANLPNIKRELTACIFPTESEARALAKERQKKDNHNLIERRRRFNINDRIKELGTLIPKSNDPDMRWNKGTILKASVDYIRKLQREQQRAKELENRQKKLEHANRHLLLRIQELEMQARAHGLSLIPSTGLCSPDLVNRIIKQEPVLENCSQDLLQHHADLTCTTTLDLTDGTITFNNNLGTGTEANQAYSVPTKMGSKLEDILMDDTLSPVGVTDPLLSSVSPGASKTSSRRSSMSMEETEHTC
FBW7 act: FBW7 E3 ligase activators, primary screen, biochemical, AlphaScreen, human. F-box/WD repeat-containing protein 7 (Homo sapiens), Q969H0. AlphaScreen FBW7–phospho-cyclin E peptide binding, activator screen. normalized activity (activation), % at 26.1 µM. 650,000 tested, 0.13% active. AID 1259310, 2017; in the data active = normalized activity above about 1.9%;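 note: purified mutant Fbw7 with reduced substrate affinity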
GPR151 ag: activators of human GPR151, primary screen, cell-based, PathHunter beta-arrestin, luminescence; G-protein coupled receptor 151 (Homo sapiens), Q8TDV0; PathHunter beta-arrestin GPR151 cells; activation, % at 11.2 µM; 650,000 tested, 1% active; in the data active = activation above about 4.9%
TEAD-YAP inh: TEAD-YAP interaction inhibition, primary screen, TEAD-YAP interaction inhibitor project, luminescence, HEK-TIYL cells; TEAD-Gal4/YAP UAS-luciferase luminescence; inhibition, % at 9.12 µM; 640,000 tested, 1.4% active; AID 1259422, 2018; in the data active = inhibition above about 32%
Each line names hits and unclear results; the compound was inactive in the other large screens.

O=C(/C=C/c1ccco1)NC(=S)N1CCN(Cc2ccccc2)CC1	none
COc1cc(Cc2nc3cc(C)c(C)cc3[nH]c2=O)cc(OC)c1OC	TEAD-YAP inh 55
COc1ccc(-c2nc(N)c3ncn(-c4ccsc4)c3n2)cc1	TEAD-YAP inh 36
OCCN1CCN(c2ncnc3ccc(Br)cc23)CC1	TEAD-YAP inh 39
Cc1nn2c(N)cc(-c3ccccc3)nc2c1-c1ccc(Cl)cc1	none
COc1ccc(-n2nc(C(=O)NCC(=O)NCC3COc4ccccc4O3)c3ccccc3c2=O)cc1OC (configuration not stated)	TEAD-YAP inh 36
COc1ccc(CN2CCSCC2)cc1OC	none
O=C(Cc1ccc(Cl)c(Cl)c1)N1N=C(C2CC2)CC1(O)C(F)(F)F (configuration not stated)	none
COC(=O)C1=C(C)Nc2nnnn2C1c1cccc(O)c1 (configuration not stated)	none
CCOc1ccc(C2=NN3C(C2)c2cccc(OCC)c2OC3c2ccc(C(=O)OC)cc2)cc1 (configuration not stated)	none
NC(=O)c1cccc(Nc2ncc(Cl)c(-c3ccccc3)n2)c1	none
Cc1nc(C)n(-c2ccc(Nc3ncc(F)c(-c4cc(C#N)cc(N5CCOCC5)c4)n3)cc2)n1	none
CC(C)(C)c1ccc(-c2ccc(OCCN3CCCC3=O)nc2)cc1	TEAD-YAP inh 52
Cc1noc(C)c1CCC(=O)N1CCC(C(=O)Nc2cccc(-c3ccco3)c2)CC1	TEAD-YAP inh 33.7
C/C(=N\NC(=O)c1cc(-c2ccncc2)nc2ccccc12)c1ccc(-n2ccnc2)cc1	TEAD-YAP inh 43
c1ccc(CN2CCC(Nc3nc(-c4cccs4)nc4c3ncn4-c3ccccc3)CC2)cc1	none
COc1ccc(/C=N/Nc2ncnc3nc[nH]c23)cc1O	TEAD-YAP inh 37
CN(C)c1ccc(-c2ccc3ccccc3n2)cc1	TEAD-YAP inh 76
COc1cc(C2C(C#N)=C(N)Oc3c2ccc2ccccc32)ccc1O (configuration not stated)	TEAD-YAP inh 57.8
CCOC(=O)C(=N/O)/C(C)=N/NC(=O)c1cc(OC)c(OC)c(OC)c1	TEAD-YAP inh 41
CCc1ccc(-c2nc(CSCC(=O)NCCN(C)C)c(C)o2)cc1	TEAD-YAP inh 38.5
CCOc1ccccc1-n1c(=S)sc2c(=O)n(-c3ccc(C)cc3)c(SCC(=O)NCc3ccco3)nc21	none
CCOC(=O)COc1ccc2c(=O)c(-c3ccc(OC)cc3)c(C)oc2c1	none
O=C1/C(=C/c2ccco2)CCc2ccccc21	none
COc1cc(CCC(=O)N2CCCCC2c2nc3cc(C)c(C)cc3[nH]2)on1 (configuration not stated)	TEAD-YAP inh 41.0
C#CC(O)(c1ccc(OC)cc1OC)c1ccc(OC)cc1OC	TEAD-YAP inh 33
FC(F)(F)c1cnc(Nc2ccccn2)cc1Nc1ccccn1	TEAD-YAP inh 54
COc1ccc(-c2ccc(C)c(NC(=O)Cc3ccc(OC)c(OC)c3)c2)nn1	TEAD-YAP inh 63.9
COc1cccc(-n2nc(C(=O)N3CCN(C)CC3)c3ccccc3c2=O)c1	none
CCc1ccc(C(=O)Nc2ccc(C(=O)O)cc2)cc1	TEAD-YAP inh 57.9
CC(C)(C)c1ccc(OCC(=O)Nn2cnnc2)c(Br)c1	none
CC(=O)N/C(=N\c1nc(C)cc(C)n1)Nc1ccc2ccccc2c1	TEAD-YAP inh 52
Cc1nn(C)c(C)c1-c1nc(NCCO)c2ncn(-c3ccsc3)c2n1	TEAD-YAP inh 43
CCC(C)C(=O)Nc1nnc(Cc2ccccc2)s1 (configuration not stated)	none
Cc1ccccc1C(=O)N/N=C/c1ccc(O)c(Br)c1	TEAD-YAP inh 71.1
Cc1ccccc1-n1c(SCC(=O)Nc2ccc(C(F)(F)F)cc2)nc2[nH]ncc2c1=O	TEAD-YAP inh 37
CCCNc1nc(Nc2ccc3ncccc3c2)nc2c1ncn2-c1ccsc1	TEAD-YAP inh 48
CCOCCn1c(=O)c2c(nc3n(-c4ccc(CC)cc4)c(C)cn23)n(C)c1=O	none
COC(=O)CCCC[C@H]1SC[C@H]2NC(=O)N[C@H]21	none
Fc1ccc(-c2nsc3c(N4CCOCC4)ncnc23)cc1	TEAD-YAP inh 68
O=C(Cc1ccc(Br)cc1)Nc1ccc(-c2cn3c(n2)SCC3)cc1	none
CCC(=O)NC(c1ccc(OC)cc1)c1ccc2cccnc2c1O (configuration not stated)	MITF inh 63.1, TEAD-YAP inh 32.4
Cn1cc(-c2ccc3cnc(Nc4ccc(N5CCOCC5)cc4)nc3c2)cn1	TEAD-YAP inh 60
CCCc1nnc(SCc2ccc(Cl)cc2)n1N	none
CN1C2CCC1/C(=C\c1ccco1)C(=O)/C2=C\c1ccco1	MITF inh 54.3
COc1ccc(S(=O)(=O)N2CCN(CCO)CC2)cc1	none
C/C(=N\NC(=O)c1ccccn1)c1cccs1	TEAD-YAP inh 65
Fc1ccc2nc(-c3nc4ccc(-c5ccncc5)cc4[nH]3)[nH]c2c1	FBW7 act 2.6
COc1ccc(-c2cc(CC(=O)NCc3ccc(Cl)cc3)no2)cc1OC	TEAD-YAP inh 47
CCOC(=O)C1=C(C)N=c2s/c(=C/c3cccc([N+](=O)[O-])c3O)c(=O)n2C1c1ccc(F)cc1 (configuration not stated)	none
Cc1ccc2nc(-c3cc4ccccc4oc3=N)[nH]c2c1	TEAD-YAP inh 93.3
Clc1ccc(-n2ncc3c(NCCN4CCOCC4)ncnc32)cc1	TEAD-YAP inh 42.0
Cc1ccc(-c2nnc(N3CCN(C(=O)CN4CCCC4)CC3)c3ccccc23)cc1	none
CCOc1cccc(/C=N/NC(=S)Nc2ccccc2[N+](=O)[O-])c1O	TEAD-YAP inh 71
CC(CNC(=O)c1ccc2c(c1)CC(c1nc3ccc(-c4ccnc(N)n4)cc3[nH]1)CO2)c1cccs1 (configuration not stated)	FBW7 act 2.7, TEAD-YAP inh 45
CCN1C(=O)/C(=C/c2ccc(C(=O)OC)cc2)NC1=S	none
COc1ccc(OC)c(C2CC(c3ccc(OC)c(OC)c3)=NN2C(=O)CCC(=O)O)c1 (configuration not stated)	none
O=C(NCc1cccc(Cl)c1)C1CCN(Cc2cccnc2)CC1	none
CCN1CCN(CCC(=O)Nc2ccccc2)CC1	none
O=C(COc1ccc(Br)cc1Cl)NC(=S)Nc1ccccn1	TEAD-YAP inh 45.7
O=C1C(=O)N(CC2CCCO2)C(c2ccc(Cl)cc2)/C1=C(/O)c1ccccc1 (configuration not stated)	none
Nc1nonc1-c1nc2ccccc2n1CC(=O)Nc1ccccc1C(F)(F)F	TEAD-YAP inh 34
CCCC1CCC(C(=O)O/N=C(\N)c2ccccn2)CC1 (configuration not stated)	none
COc1cccc(/C=C2\C(=O)ON=C2C)c1OCc1ccccc1Cl	MITF inh 74
CSC1=NC(=Nc2ccc(C)cc2)C2(CCC(C(C)(C)C)CC2)N1c1ccc(Cl)cc1 (configuration not stated)	none
CCN(c1ccccc1)S(=O)(=O)c1ccc(NC(=O)Nc2ccccc2)cc1	none

Screening results (PubChem BioAssay)
